# GALK inhibitor: galactokinase (human) inhibition | Potency, µM (titrated, usually from 57.5 µM), for the others: at the top dose activity change, negative = inhibition, usual class: inhibitors | actives 0.007% (n = 270,000) | Purified GALK, Kinase-Glo residual ATP luminescence | P51570; also: potency is read from the fitted curve at half-maximal effect; % is scaled to controls: 0 for no effect and ±100 for the full control effect
#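 Human GALK (5 nM) with 35 uM ATP and 100 uM galactose in 20 mM HEPES pH 8.0, 5 mM MgCl2, 60 mM NaCl, 1 mM DTT, 0.01% BSA. After 1 h at room temperature, leftover ATP was read by Kinase-Glo Plus luminescence.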
# Nrf2 inh: Nrf2 pathway inhibition. A549 ARE-Fluc reporter, luciferase luminescence, 18-24 h. Potency, µM (highest dose often 46 µM), for the others: at the top dose activity change, negative = inhibition, usual class: inhibitors. actives 2.1% (n = 360,000). AID 504444; also: potency is read from the fitted curve at half-maximal effect; % is scaled to controls: 0 for no effect and ±100 for the full control effect; nearly all actives have a fitted effect of over 60% in size
#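 Two sequential reads on A549 ARE_Fluc cells exposed to compound for 18-24 h: a CellTiter-Fluor fluorescence read for viability, then a luciferase luminescence read for Nrf2/ARE activity.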
# TrxR1 substrate: is turned over as a substrate by rat TrxR1; purified TrxR1 substrate turnover, NADPH consumption readout; actives 0.01% (n = 390,000); Potency, µM (top dose mostly 114 µM), for the others: at the top dose activity change, negative = substrate turnover; also: potency is read from the fitted curve at half-maximal effect; % is scaled to controls: 0 for no effect and ±100 for the full control effect; nearly all actives have a fitted effect of over 50% in size
#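 Rat TrxR1, dispensed at 90 nM, was prereduced with 400 uM NADPH (final) for 5 min at ~22 deg C, then incubated with compound 15 min before 400 uM selenite. A first-read NADPH fluorescence drop versus no-compound background flagged substrates.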
# Nrf2 activator: Nrf2 pathway activation. Potency, µM (titrated, usually from 46.1 µM), for inactives: top-dose activation, hits mostly activators. AID 624171. AREc32 ARE-luciferase reporter (MCF7-derived line), luminescence, 24 h. actives 0.31% (n = 410,000); also: potency is read from the fitted curve at half-maximal effect; % of control where 0% means no effect; nearly all actives have a fitted effect of over 65% in size
#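 ARE-driven firefly luciferase activity in AREc32 cells measured after a 24 hr compound exposure at 37 deg C, using Steady-Glo reagent and a 30 min room-temperature hold.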
# A549 viability: kills or reduces viability of A549 cells in Nrf2 counter-screen. A549 ARE-Fluc cells, CellTiter-Fluor viability, 18-24 h. Potency, µM (titrated, usually from 46 µM), for inactives: at the top dose activity change, negative = cytotoxicity, actives largely listed as inhibitors. actives 0.16% (n = 390,000); also: potency is read from the fitted curve at half-maximal effect; % is scaled to controls: 0 for no effect and ±100 for the full control effect
#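 A549 ARE-Fluc cells in 5% FBS OPTI-MEM, 5000 cells/well, rested 2 h then exposed to compounds in concentration-response for 18-24 h at 37 °C. Viability by CellTiter-Fluor fluorescence (Ex 405/Em 525) after 30 min; luciferase luminescence (BugLite, 15 min, RT) read afterwards.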
# TrxR1 inh-1: rat TrxR1 inhibition; O89049; recombinant rTrxR1, NADPH fluorescence consumption, selenite substrate; Potency, µM (series often up to 114 µM), without a hit: top-dose activity change, negative = inhibition, hits mostly inhibitors; actives 1% (n = 390,000); also: potency is read from the fitted curve at half-maximal effect; % is scaled to controls: 0 for no effect and ±100 for the full control effect; nearly all actives have a fitted effect of over 65% in size
#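 Rat TrxR1 (90 nM in the dispensed reagent) was pre-reduced with 400 uM NADPH for 5 min at room temperature, then incubated with compound for 15 min. After 400 uM selenite was added, NADPH fluorescence (Ex 340/Em 450 nm) was followed for 8 min.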
# TRb SRC2 Alpha: disrupts human TRb binding to SRC2 peptide in AlphaScreen. shares compounds with TrxR1 inh-1. AlphaScreen TRb LBD-SRC2 peptide binding, luminescence. Potency, µM. actives 50% (n = 30); calls by dose curve
# Target sequence (P10828 whole entry, looked up, the tested form may be a part): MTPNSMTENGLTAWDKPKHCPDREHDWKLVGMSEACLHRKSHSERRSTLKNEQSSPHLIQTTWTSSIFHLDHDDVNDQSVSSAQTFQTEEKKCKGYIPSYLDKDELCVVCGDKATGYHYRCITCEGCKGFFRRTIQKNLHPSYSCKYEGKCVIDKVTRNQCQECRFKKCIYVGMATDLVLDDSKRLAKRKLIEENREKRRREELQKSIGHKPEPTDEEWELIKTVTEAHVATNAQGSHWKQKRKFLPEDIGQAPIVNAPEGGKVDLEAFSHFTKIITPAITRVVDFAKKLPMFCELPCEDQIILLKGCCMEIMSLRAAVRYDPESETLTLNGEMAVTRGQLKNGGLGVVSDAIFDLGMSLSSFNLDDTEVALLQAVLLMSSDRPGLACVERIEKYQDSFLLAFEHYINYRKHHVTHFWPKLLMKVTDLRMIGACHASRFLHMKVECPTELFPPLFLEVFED
# HepG2 viability: reduces HepG2 viability in TRb-SRC2 counter-screen; actives 50% (n = 40); shares compounds with TrxR1 inh-1; Potency, µM; HepG2 viability, ATP luminescence (CellTiter-Glo), 72 h; calls by dose curve
# AR-SRC2 inh: disrupts human androgen receptor binding to SRC2 peptide. shares compounds with TrxR1 inh-1. AR-LBD Tx-SRC2-3 fluorescence polarization, 3 h. calls only. 25 tested, under 10 active. AID 2448; call rule not given here
# PPARg-DRIP2 inh: PPARg-DRIP2 (human) interaction inhibition, selectivity. AID 2449. PPARg LBD / Texas Red DRIP-2 peptide, fluorescence polarization, 3 h. Potency, µM. shares compounds with TrxR1 inh-1. 25 tested, under 10 active; calls by dose curve
# VDR SRC2 FP: VDR-SRC2 (human) interaction inhibition, selectivity | 25 tested, under 10 active | shares compounds with TrxR1 inh-1 | VDR LBD/SRC2-3 peptide, fluorescence polarization, 3 h | AID 2455 | Potency, µM; calls by dose curve
# TRb SRC2 FluoFP: TRb-SRC2 (human) inhibition, fluorescein FP confirmation. shares compounds with TrxR1 inh-1. TRb LBD / fluorescein-SRC2 peptide, fluorescence polarization. Potency, µM. 20 tested, under 10 active. AID 2487; call rule not given here
# GR inh: glutathione reductase inhibition, TrxR1 selectivity check; shares compounds with TrxR1 inh-1; purified GR, DTNB reduction absorbance 405 nm kinetic; activity change, negative = inhibition, % at 57.1 µM; 55 tested, under 10 active; AID 652020
# TrxR1 inh-2: validation of rat thioredoxin reductase 1 inhibitors; shares compounds with TrxR1 inh-1; actives 50% (n = 55); recombinant TrxR1, NADPH fluorescence consumption, selenite substrate; Potency, µM, hits mostly inhibitors
# TrxR1 insulin: TrxR1 inhibition in insulin mechanism assay; shares compounds with TrxR1 inh-1; TrxR1 Trx-coupled insulin reduction, NADPH absorbance 340 nm; Potency, µM; actives 20% (n = 55);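 active = compounds with a measured potency under 100 micromolar; inconclusive = filed, but no rule given; inactive = potency at or above that, or unmeasurable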
# TrxR1 inh-3: rat thioredoxin reductase 1 inhibition, DTNB assay. shares compounds with TrxR1 inh-1. purified TrxR1, DTNB reduction, A412. Potency, µM. actives 90% (n = 55). AID 652256;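 active = a half-inhibiting concentration could be measured and was below 100 µM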
# Starred values were filed as active, the others as inactive; i = inactive; ? = inconclusive; · = no result given; [ ] = another dose, or the depositor's remark. In the library only some 3% were active in any assay of this set; here they are far more common. Unless noted, calls follow the shape of the dose curve; as a rule, active = well fitted curve in the direction sought with a large enough effect; inconclusive = small, poorly fitted or top-dose-only effect, or another doubt; inactive = no such curve, though single readings can be large; an effect the other way counts as inactive or inconclusive.
SMILES,GALK inhibitor,Nrf2 inh,TrxR1 substrate,Nrf2 activator,A549 viability,TrxR1 inh-1,GR inh,TrxR1 inh-2,TrxR1 insulin,TrxR1 inh-3,others
Cc1ccc(-c2csc(-c3nc(-c4ccc(Br)s4)cs3)n2)cc1,·,3.3%,1.6%,11.2%,-10.1%,14.7%,·,·,·,·,
COc1cc(C(=O)Nc2nc(-c3cc(C)ccc3C)c(C)s2)ccc1OCC(=O)Nc1ccc(F)cc1,2.7%,?,32.3%,-0.4%,0.5%,-16.8%,·,·,·,·,
CSc1nc(O)c(C(c2ccc(F)cc2)c2c(O)nc(SC)[nH]c2=O)c(=O)[nH]1,·,-15.2%,3.6%,0.2%,-6.3%,?,·,·,·,·,
CCCC1CCN(C(=O)COC(=O)c2ccc(S(C)(=O)=O)c([N+](=O)[O-])c2)CC1,·,·,·,·,·,·,·,·,·,·,HepG2 viability=6.6µM*
Cc1sc2ncnc(N3CCC(C(=O)Nc4ccc(S(N)(=O)=O)cc4)CC3)c2c1C,·,?,6.3%,0.2%,10.0%,23.5%,·,·,·,·,
O=C(CSc1cn(CC(=O)N2CCOCC2)c2ccccc12)Nc1ccccc1F,·,-1.1%,9.3%,-0.2%,8.1%,40.3%,·,·,·,·,
CC1CCCCN1C(=O)COC(=O)c1ccc(S(C)(=O)=O)c([N+](=O)[O-])c1 (configuration not stated),·,-3.0%,-0.6%,·,-4.6%,10µM*,·,·,·,·,TRb SRC2 Alpha=19.3µM*;HepG2 viability=21.6µM*;AR-SRC2 inh=i;PPARg-DRIP2 inh=i;VDR SRC2 FP=i;TRb SRC2 FluoFP=9.1µM*
CCC(C)(C)n1nnnc1C(c1ccc(O)cc1)N1CCc2ccccc2C1 (configuration not stated),5.0%,11.3%,6.9%[57.1 µM],4.3%,-0.5%,15.8µM*,-20.7,7.52*,i,0.244µM*,
O=C(Nc1nc2ccccc2n1CCN1CCOCC1)c1cccc([N+](=O)[O-])c1,·,·,6.5%[57.1 µM],·,·,16.5%[57.1 µM],·,·,·,·,
CCOc1ccc(C(=O)Nc2ccc(S(=O)(=O)N3CCCCC3c3cccnc3)cc2)cc1 (configuration not stated),·,·,-0.9%[57.1 µM],-0.3%,-28.6%,16.0%[57.1 µM],·,·,·,·,
CS(=O)(=O)c1ccc(C(=O)NCC(=O)NC2C3CC4CC(C3)CC2C4)cc1[N+](=O)[O-] (configuration not stated),·,·,·,·,·,·,·,·,·,·,TRb SRC2 Alpha=3.8µM*;HepG2 viability=21.9µM*;AR-SRC2 inh=i;PPARg-DRIP2 inh=i;VDR SRC2 FP=i
Cc1ccc(-c2nnc(Nc3ccccc3)c3ccccc23)cc1S(=O)(=O)NCC1CCCO1 (configuration not stated),3.5%,?,16.6%,0.0%,-2.8%,10.9%,·,·,·,·,
COC(=O)c1ccccc1S(=O)(=O)N(Cc1ccco1)Cc1cc2cc(OC)ccc2[nH]c1=O,1.5%,-10.8%,24.4%,0.4%,-3.0%,10µM*,0.0,5.97*,i,7.4µM*,
CS(=O)(=O)c1ccc(C(=O)OCC(=O)N2CCC(Cc3ccccc3)CC2)cc1[N+](=O)[O-],·,·,·,·,·,·,·,·,·,·,HepG2 viability=9µM*
Clc1ccc(Cn2cc3c(n2)-c2cc4ccccc4n2C3)cc1,·,0.3%,7.4%[0.0914 µM],·,0.1%,5.9%,·,·,·,·,
CC(=O)C1=C(C)OC(N)=C(C#N)C1c1cc2cccc(C)c2nc1Cl (configuration not stated),·,7.0%,6.4%,0.3%,-7.2%,-10.6%,·,·,·,·,
Cc1ccc(CNC(=O)c2cn(C)c(=O)c3c2c2ccccc2n3C)o1,-3.3%,-7.5%,10.0%,4.1%,-0.2%,15.8µM*,-14.6,?,i,1.51µM*,
COc1ccc(OCc2nc3c4c(-c5ccccc5)c(-c5ccccc5)oc4ncn3n2)cc1,·,5.1%,7.6%,-0.3%,10.0%,26.0%,·,·,·,·,
Cc1ccc2[nH]c(=O)c(CN(CCCN3CCOCC3)Cc3nnnn3C3CCCC3)cc2c1,8.1%,3.3%,8.7%,0.2%,?,20µM*,?,?,3µM*,5.35µM*,
COCCn1nnnc1C(c1ccc(O)c(OC)c1)N1CCc2ccccc2C1 (configuration not stated),-1.9%,·,19.9%[57.1 µM],1.1%,?,5.62µM*,0.1,4.74*,i,0.265µM*,

# Screening data: PubChem BioAssay, National Center for Advancing Translational Sciences (NCATS)
